Measurements published in the supplement of paper PMC6555819.

Key:
Assay in all cases: PBM binding z-score (relative to random genomic background probes); higher = stronger binding; sequences stand for … in GC…GCGATTGACAGCGTAGAATGAAGG
[1] = test system: FXR:RXRa (NR concentration 270 nM, RXRa partner concentration 90 nM)
Summary of the method: (§1)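 Binding z-scores take random background probes as their reference. They come from custom Agilent 4×180K protein-binding microarrays incubated 1 h with ligand-free nuclear receptor dimers, with antibodies against each partner (one per run) detecting binding. Scanned fluorescence was regression-normalized.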

[2] = test system: LXRa:RXRa (NR concentration 270 nM, RXRa partner concentration 90 nM)
Summary of the method: as §1

[3] = test system: LXRa homodimer (NR concentration 270 nM)
Summary of the method: as §1

[4] = test system: LXRb:RXRa (NR concentration 270 nM, RXRa partner concentration 90 nM)
Summary of the method: as §1

[5] = test system: LXRb homodimer (NR concentration 270 nM)
Summary of the method: as §1

[6] = test system: PPARa:RXRa (NR concentration 270 nM, RXRa partner concentration 90 nM)
Summary of the method: as §1

[7] = test system: PPARg:RXRa (NR concentration 180 nM, RXRa partner concentration 90 nM)
Summary of the method: as §1

[8] = test system: PPARg:RXRa 270nM:90nM, anti-RXR (NR concentration 270 nM, RXRa partner concentration 90 nM)
Summary of the method: as §1

[9] = test system: PPARg:RXRa 30nM:10nM, anti-RXR (NR concentration 30 nM, RXRa partner concentration 10 nM)
Summary of the method: as §1

[10] = test system: PPARg:RXRa 90nM:30nM, anti-RXR (NR concentration 90 nM, RXRa partner concentration 30 nM)
Summary of the method: as §1

[11] = test system: PPARg:RXRa DBDmut IVT, anti-RXR (DBD mutation: RXRa K156A/R161A, NR concentration 270 nM, RXRa partner concentration 90 nM)
Summary of the method: as §1

[12] = test system: PPARg:RXRa IVT, anti-PPARg (NR concentration 270 nM, RXRa partner concentration 90 nM)
Summary of the method: as §1

[13] = test system: PPARg DBDmut:RXRa IVT, anti-PPARg (DBD mutation: PPARg1 K132A/R137A, NR concentration 270 nM, RXRa partner concentration 90 nM)
Summary of the method: as §1

[14] = test system: PPARg DBDmut IVT, anti-PPARg (DBD mutation: PPARg1 K132A/R137A, NR concentration 270 nM)
Summary of the method: as §1

[15] = test system: PPARg homodimer (NR concentration 180 nM)
Summary of the method: as §1

[16] = test system: PXR:RXRa (NR concentration 270 nM, RXRa partner concentration 90 nM)
Summary of the method: as §1

[17] = test system: PXR homodimer (NR concentration 270 nM)
Summary of the method: as §1

[18] = test system: RARa:RXR (NR concentration 270 nM, RXRa partner concentration 90 nM)
Summary of the method: as §1

[19] = test system: RARa homodimer (NR concentration 270 nM)
Summary of the method: as §1

[20] = test system: RARb:RXRa (NR concentration 270 nM, RXRa partner concentration 90 nM)
Summary of the method: as §1

Sequence | PBM binding z-score [1] | PBM binding z-score [2] | PBM binding z-score [3] | PBM binding z-score [4] | PBM binding z-score [5] | PBM binding z-score [6] | PBM binding z-score [7] | PBM binding z-score [8] | PBM binding z-score [9] | PBM binding z-score [10] | PBM binding z-score [11] | PBM binding z-score [12] | PBM binding z-score [13] | PBM binding z-score [14] | PBM binding z-score [15] | PBM binding z-score [16] | PBM binding z-score [17] | PBM binding z-score [18] | PBM binding z-score [19] | PBM binding z-score [20]
GCTCGGAGGCCAAGGTCAGAGCTTTGTCCGTAGA | 1.41 | 1.03 | -0.427 | 0.907 | -1.5 | 1.85 | 0.0755 | 1.47 | -0.393 | 0.573 | 0.637 | 0.382 | -1.23 | -1.94 | 1.18 | 1.64 | -0.446 | 1.82 | -1.6 | 3.45
CATAGCAGGCCAGGGTCACTCAAGCATTTCGCTT | 2.42 | 1.71 | -0.165 | 2.2 | 0.0433 | 3.42 | 1.88 | 2.27 | 0.29 | 1.54 | 1.4 | 2.14 | -0.201 | -0.525 | 1.38 | 2.93 | -0.247 | 3.63 | -0.0529 | 2.79
CGTCCAAGGTGATAGGAGGTCAGTGAAGACAGAT | 1.74 | 2.85 | 0.6 | 1.86 | -0.299 | 2.71 | 1.06 | 1.49 | 0.0813 | 0.512 | 1.37 | 2.78 | 0.0253 | 0.186 | 1.91 | 3.57 | 0.47 | 2.31 | 0.367 | 2.85
CCGATTAGGTTATGGGGCATTCAGGCAACGGTGA | 0.472 | 0.574 | -0.0892 | 0.58 | -0.609 | 1.58 | 2.14 | 3.35 | 1.63 | 2.83 | 2.29 | 2.29 | -0.258 | -1.33 | 1.18 | 0.0495 | -0.245 | 0.615 | 0.0747 | 1.37
CAAACTGGGTCAAGGTCAAAGTCGGTTTGTGCCA | 6.14 | 4.7 | 2.42 | 4.41 | 0.882 | 5.96 | 9.55 | 7.65 | 6.43 | 7.63 | 8.04 | 8.43 | 4.25 | 1.48 | 4.04 | 5.26 | 2.48 | 5.2 | 1.14 | 4.95
TGATATAGGTAAAAGGTGAAAGTCGGTGTGGTAA | 1.72 | 1.59 | 0.194 | 1.96 | 0.256 | 5.88 | 9.54 | 8.88 | 8.67 | 9.7 | 5.38 | 5.55 | 1.59 | 1.77 | 1.8 | 1.68 | 0.555 | 2.78 | 1.18 | 2.05
CCAACTGGGGCAAAGGTTACCATACTCAGTACGA | 1.45 | 1.76 | 0.221 | 2.29 | -0.694 | 6.03 | 11.6 | 9.99 | 9.26 | 10.5 | 6.6 | 6.7 | 0.471 | -0.285 | 1.54 | 2.39 | 0.017 | 4.34 | 0.873 | 2.65
AGACAAAGTTCATCTAGGTAACGTAAGATATGCT | 6.83 | 6.21 | 5.23 | 3.92 | 1.56 | 4.91 | 4.69 | 4.99 | 1.93 | 3.69 | 1.22 | 3.2 | 1.33 | 1.93 | 3.1 | 5.34 | 6.29 | 4.17 | 1.38 | 4.98
AATACAGCGTCACTAGGCCAGAGTAGGTACGAAT | -0.287 | -0.499 | -0.588 | -0.808 | -0.279 | 0.0154 | 0.87 | 0.513 | 0.103 | 0.0712 | 0.487 | 1.5 | -0.275 | 0.0334 | -0.38 | -0.519 | -0.407 | -0.516 | -0.0306 | -0.113
ACTAGTTGGTCAGCTGAGGTTACACACAATTCGG | 1.56 | 0.761 | 0.139 | 1.29 | 0.188 | 1.42 | 0.989 | 0.496 | 0.134 | 0.586 | 1.4 | 1.58 | 0.987 | 0.803 | 1.09 | 2.46 | 0.19 | 1.64 | -0.138 | 1.73
CCAGACAGGTGAAAAGTAACTCAGTCTGGTACGC | -0.306 | -0.0475 | -0.078 | 0.0504 | -0.286 | 1.01 | 1.08 | 2.27 | 0.369 | 1.43 | 1.47 | 0.789 | -0.595 | -0.539 | 0.332 | -0.0943 | -0.142 | 0.133 | 0.489 | 0.36
TCTGCTAGGTCAACGATGGTCAACTAATCTGCTA | 3.62 | 3.21 | 0.113 | 2.15 | 0.0398 | 3.3 | 2.54 | 3.18 | 1.79 | 2.6 | 4.51 | 4.3 | 0.357 | 0.326 | 1.75 | 2.4 | -0.851 | 2.39 | -0.654 | 4.12
TGAATGAGGTTAAAGATCAGGCAACGTGGCGTCG | 2.94 | 2.82 | -0.471 | 1.4 | 0.134 | 4.85 | 5.51 | 6.49 | 5.01 | 6.3 | 2.24 | 3.79 | 0.599 | 0.0672 | 0.811 | 1.83 | 0.118 | 2.92 | -0.39 | 2.02
CCTGCTAGGTCAATGGTCAGTTAAAGCAGCTCGC | 3.02 | 2.09 | 0.0181 | 1.53 | -0.0412 | 3.22 | 4.36 | 4.88 | 2.78 | 4.69 | 4.28 | 3.9 | -0.811 | -0.609 | 1.46 | 0.845 | -0.135 | 1.69 | -0.34 | 3.95
